Assay results from the supplement of paper PMC12669032.
Unmarked numbers belong to inactive results.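 How the source made its calls: active = AUC reduced over 20% with Padj below 0.05 in at least 2 of 3 replicates; inactive = otherwise.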

Tests used:
Assay in all cases: growth AUC relative to DMSO control (median of replicates) (fraction); higher = more growth (less inhibition), active = hit call of the paper
Settings in all cases: 20 µM; 24 h
[1] = system: Akkermansia muciniphila
In short: (§1)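 Area under the growth curve was normalised to the plate median of solvent-only wells, or to row and column medians on the industrial chemical plate. Growth curves came from anaerobic gut bacterial monocultures in mGAM at 37 °C, seeded at OD600 0.05 with 20 µM compound (1% DMSO), and read at OD600 hourly for 24 h with the minimum OD set to 0. The value is the median of three biological replicates grown on separate days.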

[2] = system: Bacteroides caccae
In short: as §1

[3] = system: Bacteroides clarus
In short: as §1

[4] = system: Bacteroides dorei
In short: as §1

[5] = system: Bacteroides stercoris
In short: as §1

[6] = system: Bacteroides thetaiotaomicron
In short: as §1

[7] = system: Bacteroides uniformis
In short: as §1

[8] = system: Bifidobacterium longum subsp. longum
In short: as §1

[9] = system: Clostridium difficile
In short: as §1

[10] = system: Collinsella aerofaciens
In short: as §1

NC(=O)/N=C1/SCCN1Cc1ccc(Cl)nc1
growth AUC [1]: 0.782 | growth AUC [2]: 1.01 | growth AUC [3]: 0.999 | growth AUC [4]: 0.979 | growth AUC [5]: 1.04 | growth AUC [6]: 0.978 | growth AUC [7]: 1.01 | growth AUC [8]: 1.03 | growth AUC [9]: 1 | growth AUC [10]: 1.01

COC(=O)/C(C)=C/OP(=S)(OC)OC
growth AUC [1]: 0.968 | growth AUC [2]: 0.992 | growth AUC [3]: 0.963 | growth AUC [4]: 0.985 | growth AUC [5]: 1.02 | growth AUC [6]: 0.978 | growth AUC [7]: 0.96 | growth AUC [8]: 1.02 | growth AUC [9]: 0.984 | growth AUC [10]: 1.03

CCOP(=S)(OCC)Oc1cnc2ccccc2n1
growth AUC [1]: 0.881 | growth AUC [2]: 0.925 | growth AUC [3]: 0.94 | growth AUC [4]: 0.993 | growth AUC [5]: 0.934 | growth AUC [6]: 0.895 | growth AUC [7]: 0.867 | growth AUC [8]: 0.987 | growth AUC [9]: 0.988 | growth AUC [10]: 0.992

[CH3][Hg][Cl]
growth AUC [1]: 0.749 | growth AUC [2]: 0.912 | growth AUC [3]: 0.837 | growth AUC [4]: 0.96 | growth AUC [5]: 0.903 | growth AUC [6]: 0.679 (active) | growth AUC [7]: 0.77 (active) | growth AUC [8]: 0.868 | growth AUC [9]: 0.902 | growth AUC [10]: 1.01

Nc1cc(Cl)cc(C(=O)O)c1Cl
growth AUC [1]: 1.03 | growth AUC [2]: 0.975 | growth AUC [3]: 1.02 | growth AUC [4]: 1.04 | growth AUC [5]: 1.06 | growth AUC [6]: 1 | growth AUC [7]: 0.958 | growth AUC [8]: 1.04 | growth AUC [9]: 1.01 | growth AUC [10]: 1.06

CCOC(=O)COc1cc(-c2nn(C)c(OC(F)F)c2Cl)c(F)cc1Cl
growth AUC [1]: 0.977 | growth AUC [2]: 0.974 | growth AUC [3]: 0.986 | growth AUC [4]: 0.99 | growth AUC [5]: 0.965 | growth AUC [6]: 1.01 | growth AUC [7]: 1.04 | growth AUC [8]: 1.03 | growth AUC [9]: 1.02 | growth AUC [10]: 1.04

CCOc1cc(Oc2ccc(C(F)(F)F)cc2Cl)ccc1[N+](=O)[O-]
growth AUC [1]: 1.08 | growth AUC [2]: 0.966 | growth AUC [3]: 1.01 | growth AUC [4]: 0.917 | growth AUC [5]: 0.905 | growth AUC [6]: 1.01 | growth AUC [7]: 0.992 | growth AUC [8]: 1.03 | growth AUC [9]: 0.993 | growth AUC [10]: 0.881

CCN(CC)C(=S)[S-].O.O.O.[Na+]
growth AUC [1]: 0.862 | growth AUC [2]: 0.981 | growth AUC [3]: 1.01 | growth AUC [4]: 0.978 | growth AUC [5]: 1.08 | growth AUC [6]: 0.848 | growth AUC [7]: 1.01 | growth AUC [8]: 0.961 | growth AUC [9]: 1.04 | growth AUC [10]: 0.925

COP(=O)(NC(C)=O)SC (stereo not given)
growth AUC [1]: 0.941 | growth AUC [2]: 1.01 | growth AUC [3]: 0.993 | growth AUC [4]: 0.992 | growth AUC [5]: 1.02 | growth AUC [6]: 0.978 | growth AUC [7]: 0.979 | growth AUC [8]: 0.96 | growth AUC [9]: 1.01 | growth AUC [10]: 1.04

CCOP(=O)(NC(C)C)Oc1ccc(S(C)(=O)=O)c(C)c1 (stereo not given)
growth AUC [1]: 1.03 | growth AUC [2]: 1.01 | growth AUC [3]: 1.04 | growth AUC [4]: 1.04 | growth AUC [5]: 1.05 | growth AUC [6]: 1.02 | growth AUC [7]: 1.01 | growth AUC [8]: 0.986 | growth AUC [9]: 1.04 | growth AUC [10]: 1.01

Cc1cc(Cl)ccc1O[C@H](C)C(=O)O
growth AUC [1]: 1.04 | growth AUC [2]: 0.841 | growth AUC [3]: 1 | growth AUC [4]: 0.982 | growth AUC [5]: 1.15 | growth AUC [6]: 0.991 | growth AUC [7]: 0.958 | growth AUC [8]: 1.01 | growth AUC [9]: 0.972 | growth AUC [10]: 0.968

COP(=O)(OC)SCn1c(=O)oc2cc(Cl)cnc21
growth AUC [1]: 0.883 | growth AUC [2]: 1.02 | growth AUC [3]: 0.983 | growth AUC [4]: 1.02 | growth AUC [5]: 1.01 | growth AUC [6]: 1.01 | growth AUC [7]: 1.03 | growth AUC [8]: 1.01 | growth AUC [9]: 1 | growth AUC [10]: 1.03

CCNc1nc(Cl)nc(NCC)n1
growth AUC [1]: 0.894 | growth AUC [2]: 1 | growth AUC [3]: 1.01 | growth AUC [4]: 1.02 | growth AUC [5]: 1.02 | growth AUC [6]: 1.01 | growth AUC [7]: 1.01 | growth AUC [8]: 1.05 | growth AUC [9]: 1.01 | growth AUC [10]: 1.04

CN(C)C(=S)SSC(=S)N(C)C
growth AUC [1]: 0.83 | growth AUC [2]: 0.968 | growth AUC [3]: 0.967 | growth AUC [4]: 0.961 | growth AUC [5]: 0.87 | growth AUC [6]: 0.75 (active) | growth AUC [7]: 0.909 | growth AUC [8]: 0.974 | growth AUC [9]: 0.945 | growth AUC [10]: 0.957

COC(=O)Nc1nc2ccccc2[nH]1
growth AUC [1]: 0.927 | growth AUC [2]: 1.01 | growth AUC [3]: 0.991 | growth AUC [4]: 1.01 | growth AUC [5]: 0.957 | growth AUC [6]: 1.04 | growth AUC [7]: 0.988 | growth AUC [8]: 1.01 | growth AUC [9]: 1.06 | growth AUC [10]: 1.03

Oc1cc(Cl)c(Cl)cc1Cl
growth AUC [1]: 0.97 | growth AUC [2]: 0.934 | growth AUC [3]: 0.945 | growth AUC [4]: 0.936 | growth AUC [5]: 0.913 | growth AUC [6]: 0.986 | growth AUC [7]: 0.992 | growth AUC [8]: 1.02 | growth AUC [9]: 0.929 | growth AUC [10]: 0.922

CCN(CC)C(=O)SCc1ccc(Cl)cc1
growth AUC [1]: 0.879 | growth AUC [2]: 0.98 | growth AUC [3]: 0.954 | growth AUC [4]: 0.978 | growth AUC [5]: 1.12 | growth AUC [6]: 0.91 | growth AUC [7]: 0.973 | growth AUC [8]: 0.948 | growth AUC [9]: 1.02 | growth AUC [10]: 0.948

C#CCOc1ccc(CCNC(=O)C(OCC#C)c2ccc(Cl)cc2)cc1OC (stereo not given)
growth AUC [1]: 1.02 | growth AUC [2]: 0.94 | growth AUC [3]: 0.948 | growth AUC [4]: 0.957 | growth AUC [5]: 0.898 | growth AUC [6]: 0.951 | growth AUC [7]: 0.901 | growth AUC [8]: 1.02 | growth AUC [9]: 0.981 | growth AUC [10]: 1

COc1nc(NC(C)C)nc(NC(C)C)n1
growth AUC [1]: 1.01 | growth AUC [2]: 1.04 | growth AUC [3]: 0.993 | growth AUC [4]: 0.994 | growth AUC [5]: 0.979 | growth AUC [6]: 1.02 | growth AUC [7]: 1.02 | growth AUC [8]: 1.02 | growth AUC [9]: 0.98 | growth AUC [10]: 0.995

COP(=S)(OC)SCN1C(=O)c2ccccc2C1=O
growth AUC [1]: 0.901 | growth AUC [2]: 0.971 | growth AUC [3]: 0.966 | growth AUC [4]: 1 | growth AUC [5]: 0.97 | growth AUC [6]: 0.978 | growth AUC [7]: 0.975 | growth AUC [8]: 0.951 | growth AUC [9]: 0.94 | growth AUC [10]: 0.965

Nc1ccc(Cl)cc1Cl
growth AUC [1]: 1.06 | growth AUC [2]: 1 | growth AUC [3]: 1.01 | growth AUC [4]: 1.02 | growth AUC [5]: 0.97 | growth AUC [6]: 1.03 | growth AUC [7]: 0.993 | growth AUC [8]: 1.04 | growth AUC [9]: 1.03 | growth AUC [10]: 1.04

COP(=S)(OC)SCn1nnc2ccccc2c1=O
growth AUC [1]: 1.09 | growth AUC [2]: 0.98 | growth AUC [3]: 0.977 | growth AUC [4]: 0.877 | growth AUC [5]: 0.883 | growth AUC [6]: 0.969 | growth AUC [7]: 0.986 | growth AUC [8]: 0.949 | growth AUC [9]: 0.931 | growth AUC [10]: 0.941

CS(=O)(=O)c1ccc(C(=O)C2C(=O)CCCC2=O)c(Cl)c1COCC(F)(F)F
growth AUC [1]: 1.07 | growth AUC [2]: 1.02 | growth AUC [3]: 0.988 | growth AUC [4]: 0.999 | growth AUC [5]: 1.02 | growth AUC [6]: 0.989 | growth AUC [7]: 0.989 | growth AUC [8]: 1.01 | growth AUC [9]: 0.979 | growth AUC [10]: 1.03

COC(=O)C(C)N(C(=O)c1ccco1)c1c(C)cccc1C (stereo not given)
growth AUC [1]: 1.07 | growth AUC [2]: 0.872 | growth AUC [3]: 0.984 | growth AUC [4]: 0.85 | growth AUC [5]: 0.985 | growth AUC [6]: 0.727 (active) | growth AUC [7]: 0.88 | growth AUC [8]: 1.1 | growth AUC [9]: 0.941 | growth AUC [10]: 0.913

COC(=O)c1ccccc1S(=O)(=O)NC(=O)Nc1nc(C)nc(OC)n1
growth AUC [1]: 1.1 | growth AUC [2]: 1.02 | growth AUC [3]: 0.982 | growth AUC [4]: 1.01 | growth AUC [5]: 0.849 | growth AUC [6]: 0.995 | growth AUC [7]: 1.03 | growth AUC [8]: 1 | growth AUC [9]: 1.01 | growth AUC [10]: 0.957

COCc1c(F)c(F)c(COC(=O)C2C(C=C(C)C)C2(C)C)c(F)c1F (stereo not given)
growth AUC [1]: 0.976 | growth AUC [2]: 0.953 | growth AUC [3]: 0.943 | growth AUC [4]: 0.991 | growth AUC [5]: 1.17 | growth AUC [6]: 0.98 | growth AUC [7]: 0.972 | growth AUC [8]: 1.01 | growth AUC [9]: 1.02 | growth AUC [10]: 1.03

CCC(C)Nc1c([N+](=O)[O-])cc(C(C)(C)C)cc1[N+](=O)[O-] (stereo not given)
growth AUC [1]: 0.988 | growth AUC [2]: 0.953 | growth AUC [3]: 0.939 | growth AUC [4]: 0.98 | growth AUC [5]: 1.11 | growth AUC [6]: 0.931 | growth AUC [7]: 0.945 | growth AUC [8]: 0.81 | growth AUC [9]: 0.938 | growth AUC [10]: 0.959

COc1ccccc1N
growth AUC [1]: 1 | growth AUC [2]: 1.02 | growth AUC [3]: 1.04 | growth AUC [4]: 1.01 | growth AUC [5]: 1.16 | growth AUC [6]: 1.02 | growth AUC [7]: 1.02 | growth AUC [8]: 1.05 | growth AUC [9]: 1.01 | growth AUC [10]: 1.02

CNC(=O)Oc1cc(C)c(SC)c(C)c1
growth AUC [1]: 1.07 | growth AUC [2]: 0.934 | growth AUC [3]: 1 | growth AUC [4]: 0.971 | growth AUC [5]: 0.912 | growth AUC [6]: 1.01 | growth AUC [7]: 0.989 | growth AUC [8]: 1.34 | growth AUC [9]: 1.01 | growth AUC [10]: 0.934

CCOC1Oc2ccc(OS(C)(=O)=O)cc2C1(C)C (stereo not given)
growth AUC [1]: 1.03 | growth AUC [2]: 0.907 | growth AUC [3]: 0.978 | growth AUC [4]: 0.889 | growth AUC [5]: 0.897 | growth AUC [6]: 0.987 | growth AUC [7]: 0.993 | growth AUC [8]: 1.01 | growth AUC [9]: 0.99 | growth AUC [10]: 0.916
